Assay outcomes as filed in PubChem BioAssay.
Hits are enriched below; roughly 21% of the tested compounds scored in any of these assays.
Pf growth 96h = Primary qHTS for delayed death inhibitors of the malarial parasite plastid, 96 hour incubation; P. falciparum luciferase reporter growth, 96 h; Potency, µM (highest dose often 28.7 µM), actives largely listed as inhibitors; 320,000 compounds, 6.9% hits
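Compounds incubated with erythrocytes infected by luciferase-expressing P. falciparum (2% hematocrit, 0.05% parasitemia final) for 96 hours, 37 C in 5% CO2. Growth inhibition scored as decreased luciferase luminescence.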
Shiga inhibitor = A qHTS for Small Molecule Inhibitors of Shiga Toxin | Vero cells, Shiga toxin protein synthesis inhibition reporter | inhibition, % at 38.7 µM | 290,000 compounds, 9.2% hits; in the data active = inhibition mostly above about 28%, no sharp cut-off; inactive = mostly below about 43%
AMA1-RON2 inh = qHTS for Inhibitors of AMA1-RON; Towards Development of Antimalarial Drug Lead: Primary Screen; Plasmodium falciparum AMA1 (3D7) - RON2 peptide interaction; AlphaScreen AMA1-biotinylated RON2 peptide binding; Potency, µM (doses to about 58.2 µM), hits mostly inhibitors; 360,000 compounds, 0.2% hits; AID 720542, 2013; also: nearly all actives have a fitted effect of over 45% in size
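AMA1 (3D7) with his tag at 25 nM final met compounds first, then biotinylated RON2 peptide at 25 nM; detection used donor plus acceptor beads, 10 µg/mL apiece, read by AlphaScreen after 30 min at room temperature.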
HCV inhibitor = qHTS Assay for Inhibitors of Hepatitis C Virus (HCV); Huh7.5.1 HCVcc-Cre infection, luciferase reporter, 44 h; Potency, µM (doses to about 41.8 µM), hits mostly inhibitors; 340,000 compounds, 3.4% hits
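Antiviral activity was scored by luciferase reporter output from cells infected with HCVcc-Cre (~0.5 moi) in presence of compound, 44 h infection period, cells seeded 1,000/well 4 h prior.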
Pf growth 48h = Primary qHTS for delayed death inhibitors of the malarial parasite plastid, 48 hour incubation. P. falciparum luciferase growth in erythrocytes, 48 h. Potency, µM (series often up to 28.7 µM), hits mostly inhibitors. 310,000 compounds, 5.9% hits. AID 504832, 2011
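Cell-based growth assay: transgenic P. falciparum expressing firefly luciferase, cultured in red cells within RPMI 1640 containing 0.5% w/v Albumax, 24 mM bicarbonate and gentamycin. A drop in luciferase activity indicates inhibition.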
Cycloheximide cs = Cycloheximide Counterscreen for Small Molecule Inhibitors of Shiga Toxin; 300,000 compounds, 12% hits; max response, %; AID 2314, 2010; cell reporter, cycloheximide protein synthesis inhibition counterscreen; in the data active = max response mostly above about 13%, no sharp cut-off; inactive = mostly below about 14%; also: read at 38.3 µM for the half of the compounds with a filed dose
Large screens that a line does not name were inactive; ! = not active in a repeat. Unless noted, calls follow the shape of the dose curve; as a rule, active = well fitted curve in the direction sought with a large enough effect; inconclusive = small, poorly fitted or top-dose-only effect, or another doubt; inactive = no such curve, though single readings can be large; an effect the other way counts as inactive or inconclusive.

Cc1ccc(-n2cc(CN(C)CCc3cn[nH]c3)c(-c3cccc(C)c3)n2)cc1	Pf growth 48h inconclusive
Cc1cccc(Cl)c1OCCCN1CCOCC1	Pf growth 96h 3.7µM, Shiga inhibitor 48.9, Cycloheximide cs 21.4
Cc1cccn2c(=O)c3cc(C(=O)NCCN4CCOCC4)c(=N)n(CCCN4CCOCC4)c3nc12	HCV inhibitor inconclusive, Pf growth 48h 2.9µM
COc1ccc(NS(=O)(=O)c2ccc(Cl)c(NC(=O)c3ccccc3F)c2)cc1	HCV inhibitor inconclusive (no result: Pf growth 96h, Shiga inhibitor, Pf growth 48h, Cycloheximide cs)
Oc1ccccc1CN1CCCC(N2CCN(c3cccc(C(F)(F)F)c3)CC2)C1 (configuration not stated)	Pf growth 48h 1.47µM (no result: Shiga inhibitor)
Cc1ccc(S(=O)(=O)N2C[C@H]3C(=O)C[C@@H](c4ccccc4F)N(S(=O)(=O)c4ccc(C)cc4)[C@H]3C[C@H]2c2ccccc2)cc1	none (no result: Pf growth 96h, Shiga inhibitor, HCV inhibitor, Pf growth 48h, Cycloheximide cs)
Cc1ncc(C[n+]2csc(CCOP(=O)(O)OP(=O)(O)O)c2C)c(N)n1	none (no result: AMA1-RON2 inh, HCV inhibitor)
CCN(CC)S(=O)(=O)c1ccc2[nH]cc(C(=O)NCCN3CCCCC3C)c(=O)c2c1 (configuration not stated)	Pf growth 48h 4.1µM (no result: Pf growth 96h)
CCOC(=O)[C@H]1[C@H]2COc3ccc(Br)cc3[C@@H]2N2C(=O)CN(Cc3ccc(F)cc3)C(=O)[C@@]12C	Pf growth 96h inconclusive, Pf growth 48h 13.1µM (no result: Shiga inhibitor, Cycloheximide cs)
CC1CCN(S(=O)(=O)c2ccc(C(=O)Nc3nnc(C4CC4)o3)cc2)CC1	Pf growth 96h inconclusive, HCV inhibitor inconclusive, Pf growth 48h inconclusive
NS(=O)(=O)c1ccc2nc(NC(=O)Nc3ccc(F)cc3)sc2c1	Shiga inhibitor 53.9, Cycloheximide cs 46.3
c1ccc2c(c1)CCCN2c1nc2ccccc2n2cnnc12	Shiga inhibitor 107.0, Cycloheximide cs 29.9 (no result: Pf growth 48h)
Cc1ccc(N2C(=O)CC(Cc3ccc(Cl)cc3)C2=O)cc1 (configuration not stated)	none
NNC(=O)c1cc2c(s1)CCCCCC2	Pf growth 96h inconclusive, Pf growth 48h inconclusive
Cc1ccc2c(c1)C(c1ccccc1)N(C(=O)c1ccc3c(c1)OCO3)CC(=O)N2 (configuration not stated)	Pf growth 96h inconclusive, Pf growth 48h inconclusive
CN1CCC(=O)N(C(CSc2ccc(Br)cc2)Cc2ccccc2)CC1 (configuration not stated)	none (no result: Pf growth 96h, AMA1-RON2 inh, HCV inhibitor, Pf growth 48h)
O=C(Nc1ccc(SC(F)F)cc1)c1ccc2c(=O)n3c(nc2c1)CCC3	HCV inhibitor 3.98µM (no result: Shiga inhibitor, Cycloheximide cs)
COc1cccc(C=NNc2nnc(NN=Cc3cccc(OC)c3OC)c3ccccc23)c1OC	HCV inhibitor inconclusive (no result: Pf growth 96h, Shiga inhibitor, Pf growth 48h, Cycloheximide cs)
O=[N+]([O-])c1cc(Cl)cc(/C=N/NC(=S)Nc2ccc(S(=O)(=O)N3CCOCC3)cc2)c1O	Pf growth 96h inconclusive, AMA1-RON2 inh 10µM, Pf growth 48h 0.465µM
Cc1cccc(NC(=O)c2c(O)c3ccccc3n(C)c2=O)c1	HCV inhibitor inconclusive, Cycloheximide cs 25 (no result: Shiga inhibitor)
CSc1ccccc1NC(=O)c1cc(C(C)C)on1	Shiga inhibitor 116.8, Cycloheximide cs 50.3 (no result: Pf growth 96h, Pf growth 48h)
O=C(c1ccc(O)cc1)c1ccc(Cl)cc1	Cycloheximide cs 21.4
NC(N)=NC(=O)Cc1c(Cl)cccc1Cl	Pf growth 96h 1.9µM!, Pf growth 48h inconclusive
Cc1ccc2oc(Nc3nc(-c4ccccc4)cc(=O)[nH]3)nc2c1	Pf growth 96h 0.83µM, Pf growth 48h inconclusive
CCOC(=O)c1c(Nc2ccccc2OCCOC)n[nH]c1C	Pf growth 96h 9.3µM, Pf growth 48h inconclusive
O=C(O)Cn1nnc(-c2cccs2)n1	none
CC(C)Cn1c(N)c(C(=O)CSc2ncnc3sc4c(c23)CCCC4)c(=O)n(C)c1=O	HCV inhibitor inconclusive
O=[N+]([O-])c1ccc2[nH]c(O)c(N=Nc3ccc(F)cc3)c2c1	Pf growth 96h inconclusive, HCV inhibitor inconclusive
Cc1cc(C)n(CC(O)COc2ccccc2C)n1 (configuration not stated)	none
CCCC(=O)N1CCCC(c2nc(-c3cccs3)no2)C1 (configuration not stated)	Shiga inhibitor 86, Cycloheximide cs 21 (no result: Pf growth 96h)
COc1ccc(/C=C/C(=O)NCc2ccccn2)cc1	Shiga inhibitor 34, Cycloheximide cs 17
O=[N+]([O-])c1ccc(Nc2ccccc2)nc1	none
O=C(CCc1nnc(C2CCCCC2)o1)N1CCN(c2ccccc2F)CC1	Pf growth 96h inconclusive, Shiga inhibitor 89.3, Cycloheximide cs 70.9
COc1ccccc1N(Cc1ccccc1)S(=O)(=O)c1cccc(C(=O)Nc2ccc(C)cn2)c1	Pf growth 96h 1.9µM, HCV inhibitor inconclusive, Pf growth 48h 4.1µM (no result: Shiga inhibitor, Cycloheximide cs)
COc1ccc(NC(=O)[C@@H]2O[C@H](CO)[C@H](O)[C@H](O)[C@H]2O)cc1F	none (no result: Pf growth 96h, Shiga inhibitor, HCV inhibitor, Pf growth 48h, Cycloheximide cs)
CCOC(=O)[C@]12CCCC=C1N(Cc1ccco1)C(=O)[C@H](CC(=O)NCc1cccc3ccccc13)C2	none (no result: Pf growth 96h, Shiga inhibitor, HCV inhibitor, Pf growth 48h, Cycloheximide cs)
Cc1[nH]nc(C(=O)NN=Cc2ccccc2Cl)c1N=NN(C)C	none (no result: Pf growth 96h, Shiga inhibitor, Pf growth 48h, Cycloheximide cs)
O=C(Cc1cccc2ccccc12)NCCc1ccccc1	none (no result: Shiga inhibitor)
CCc1cnc(Nc2nc(C(N)Cc3ccc(F)cc3)cs2)nc1 (configuration not stated)	none (no result: Pf growth 96h, Shiga inhibitor, HCV inhibitor, Pf growth 48h, Cycloheximide cs)
O=C(CSc1ncc(-c2ccc(F)cc2)n1Cc1ccco1)Nc1nccs1	none (no result: Pf growth 96h, Pf growth 48h)
CCOc1ccc(NC(=O)CSc2nnc(-c3ccco3)n2C)cc1	Pf growth 96h inconclusive
CC(CCOC1=NS(=O)(=O)c2ccccc21)NC(=O)C(=O)Nc1ccccc1 (configuration not stated)	Shiga inhibitor 65.1, Cycloheximide cs 29.4
CN(c1ccccc1)S(=O)(=O)c1cccc(NC(=O)COc2ccccc2)c1	Pf growth 96h inconclusive, HCV inhibitor 10µM, Pf growth 48h inconclusive (no result: Shiga inhibitor, Cycloheximide cs)
CC(C)CCN(C(=S)Nc1cccc(F)c1)C1CCN(C(C)C)CC1	HCV inhibitor 11µM, Pf growth 48h inconclusive
CC1CC(C)CN(CC(O)COCc2ccccc2F)C1 (configuration not stated)	none
O=C(Cc1ccccc1)NNC(=O)c1ccccc1C(=O)O	Cycloheximide cs 14.9
COc1ccc(C(=O)NCc2cccnc2)cc1OC	none (no result: HCV inhibitor)
Cc1ccccc1NC(=S)NCC1CCN(C(C)c2ccccc2)C1 (configuration not stated)	none
CCCCn1c(N)c(N(CCC(C)C)C(=O)CCCc2nc3ccccc3s2)c(=O)[nH]c1=O	Pf growth 96h 14.7µM
Cc1nc2ccccc2nc1N1CCCC1	Shiga inhibitor 39.7
COc1ccc(CN(C)CC(=O)Nc2cccc(S(=O)(=O)N(C)c3ccccc3)c2)c(OC)c1	Pf growth 96h 15µM, HCV inhibitor inconclusive, Pf growth 48h inconclusive (no result: Shiga inhibitor, Cycloheximide cs)
CCc1nc2c(OCc3cc(Cl)cc(Cl)c3)cccn2c1N(C)C(=O)c1ccc(OC)cc1	none (no result: Pf growth 96h, Shiga inhibitor, HCV inhibitor, Pf growth 48h, Cycloheximide cs)
Cc1ccccc1OCC(=O)O/N=C(\N)c1ccncc1	Shiga inhibitor 98.6, Pf growth 48h inconclusive, Cycloheximide cs 44.5
